Bioassay records as filed in PubChem BioAssay.
Mcl-1 Bim block: disrupts Bim peptide binding to human Mcl-1; Bead-based flow cytometry, Bim peptide-Mcl-1 binding; inhibition, % at 10 µM; 0.1% of 190,000 active; in the data active = inhibition above about 40%;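 also: 0% = no compound tracer wells and 100% = peptide blocker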
MCL1 BIM primary: disrupts human MCL1 binding to BIM-BH3 peptide | inhibition, % at 10.9 µM | 0.68% of 320,000 active | GST-MCL1 / FITC-Bim-BH3 fluorescence polarization;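 active = inhibition above the mean inhibition of all tested compounds plus 3 SD, set per campaign, cut at about 40% in these data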;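 also: 0% = DMSO wells and 100% = unlabeled Bim-BH3 peptide control; higher means more loss of mP so more displacement of Bim peptide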
Mcl1-Bid inh: Mcl-1/Bid interaction inhibition; TR-FRET Mcl-1/Bid-Dy647 peptide binding, 1536-well; inhibition, % at 21.7 µM; 0.97% of 220,000 active;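 active = compounds that cut the binding signal by more than half at the single screening dose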;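 also: His-tagged Mcl-1 with europium anti-His antibody binding Bid BH3 peptide; 0% = Mcl-1 plus peptide wells and 100% = peptide-only wells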
GLD-1 TGE inh: GLD-1-TGE RNA interaction inhibition (C. elegans); Q17339; purified GLD-1 + fluorescein TGE RNA, fluorescence polarization; inhibition, % at 5.96 µM; 0.44% of 320,000 active;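 active = percent inhibition above a per-plate cutoff, the plate mean of test compounds plus 3 SD, cut at about 30% in these data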;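 also: 0% = DMSO wells with GLD-1 and probe and 100% = wells lacking GLD-1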
Target sequence (Q17339 whole entry, looked up): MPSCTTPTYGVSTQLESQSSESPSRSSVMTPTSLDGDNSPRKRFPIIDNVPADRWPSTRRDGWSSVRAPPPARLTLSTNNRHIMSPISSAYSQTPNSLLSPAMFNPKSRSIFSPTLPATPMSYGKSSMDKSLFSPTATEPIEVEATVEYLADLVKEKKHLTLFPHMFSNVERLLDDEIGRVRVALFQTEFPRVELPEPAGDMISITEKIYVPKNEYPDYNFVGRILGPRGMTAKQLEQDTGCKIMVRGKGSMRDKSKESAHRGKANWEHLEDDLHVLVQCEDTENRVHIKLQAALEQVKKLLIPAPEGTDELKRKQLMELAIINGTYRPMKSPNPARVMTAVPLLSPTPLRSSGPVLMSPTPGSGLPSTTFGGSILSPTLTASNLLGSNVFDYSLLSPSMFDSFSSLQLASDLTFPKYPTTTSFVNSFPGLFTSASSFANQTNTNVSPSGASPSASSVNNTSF
BCLXL inh: inhibitors of human Bcl-xL. Q07817. GST-Bcl-xL / FITC-Bim BH3 peptide fluorescence polarization. inhibition, % at 10.9 µM. 0.7% of 320,000 active. AID 2129;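 active = inhibition above the mean of all tested compounds plus 3 SD, cutoff set per campaign, cut at about 30% in these data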;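 also: 0% = DMSO wells and 100% = unlabeled Bim-BH3 peptide competitor; inhibitors lower millipolarization by displacing the labeled peptide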
Target sequence (Q07817 whole entry, looked up): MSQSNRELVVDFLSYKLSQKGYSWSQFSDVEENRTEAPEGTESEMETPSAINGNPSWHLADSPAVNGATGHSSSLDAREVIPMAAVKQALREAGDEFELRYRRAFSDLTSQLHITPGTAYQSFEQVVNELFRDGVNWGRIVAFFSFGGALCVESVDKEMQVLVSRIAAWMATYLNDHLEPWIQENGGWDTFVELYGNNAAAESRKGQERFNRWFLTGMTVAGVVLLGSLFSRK
Mcl1-Noxa inh: disrupts binding of human Mcl-1 to Noxa peptide; TR-FRET Mcl-1/Noxa peptide binding, 2 h; Q07820; 1.5% of 220,000 active; inhibition, % at 21.7 µM;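 active = compounds that cut the protein-peptide binding signal by more than 50% relative to plate controls in a single-dose test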;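 also: His-tagged Mcl-1 with rhodamine Noxa BH3 peptide and terbium anti-His antibody; 0% = Mcl-1 plus Noxa peptide wells and 100% = peptide-only wells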
Bcl-xL conf: Bcl-xL (human) inhibition, MCL1 counter-screen confirmation; shares compounds with MCL1 BIM primary; GST-Bcl-xL / FITC-Bim BH3 peptide FP binding; inhibition, % at 10.9 µM; 54% of 1,700 active;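 active = inhibition above a cutoff equal to the mean inhibition of all tested compounds plus 3 SD, cut at about 30% in these data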;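 also: 0% = DMSO wells and 100% = unlabeled Bim BH3 control peptide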
MCL1 inh confirm: MCL1-BIM-BH3 interaction inhibition, confirmation; shares compounds with MCL1 BIM primary; GST-MCL1 / FITC-Bim-BH3 fluorescence polarization; inhibition, % at 10.9 µM; 61% of 1,700 active;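 active = inhibition above the average of all tested compounds plus 3 SD, cut at about 40% in these data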;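 also: 0% = DMSO wells and 100% = unlabeled Bim-BH3 control peptide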
GLD1 RNA confirm: confirmation of C. elegans GLD-1 TGE RNA binding inhibitors; shares compounds with GLD-1 TGE inh; GLD-1/FL-TGE RNA fluorescence polarization, biochemical; inhibition, % at 5.96 µM; 10% of 550 active; AID 2459;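 active = average inhibition across triplicates above the hit cutoff set in the primary screen, cut at about 32% in these data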;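 also: 0% = GLD-1 with RNA probe and DMSO and 100% = wells lacking GLD-1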
Starred values were filed as active, the others as inactive; . = not tested or not shown. In the library only some 2.3% were active in any assay of this set; here they are far more common.

SMILES | Mcl-1 Bim block | MCL1 BIM primary | Mcl1-Bid inh | GLD-1 TGE inh | BCLXL inh | Mcl1-Noxa inh | Bcl-xL conf | MCL1 inh confirm | GLD1 RNA confirm
CCOC(=O)C(=O)c1c(C)cc2ccccn12 | 0.0 | . | -20.8 | . | . | -0.3 | . | . | .
CCN(CC(=O)Nc1ccc(N2CCOCC2)cc1)C(=O)Cc1ccccc1 | . | -1.1 | . | 1.0 | -1.0 | . | . | . | .
Cc1ccc(-c2nnc(SCC(=O)N(CC(C)C)c3c(N)n(Cc4ccccc4)c(=O)[nH]c3=O)n2N)cc1 | . | -13.9 | . | -3.3 | -3.6 | . | . | . | .
CCOC(=O)c1c2c3c(cccc3n(C)c1=O)C(=O)c1ccccc1-2 | . | 53.8* | . | 31.9* | 54.7* | . | 75.7* | 89.8* | 16.4
Cc1cc(=O)oc2cc(NC(=S)NNC(=O)c3c(Cl)cnn3C)ccc12 | . | 3.0 | . | -2.3 | 1.4 | . | . | . | .
CCOC(=O)C1CCN(c2c(Nc3ccc(C)c(C)c3)c(=O)c2=O)CC1 | . | -1.8 | -46.7 | -0.7 | -4.8 | -5.4 | . | . | .
Cc1ccc(NS(=O)(=O)c2cc(C(=O)N3CCN(C)CC3)ccc2C)cc1C | 0.0 | -3.7 | -12.4 | -1.3 | 7.6 | 2.4 | . | . | .
COc1ccc(CNCc2ccc3ccccc3c2)c(OC)c1 | . | -0.8 | . | -1.5 | 3.2 | . | . | . | .
Cc1cc(C)c(S(=O)(=O)c2ccccc2C)c(OCCN(C)C)n1 | . | -6.9 | . | -3.0 | 2.0 | . | . | . | .
C=CCOc1ccc2ccccc2c1CNCCCN1CCOCC1 | 0.0 | 6.4 | 0.0 | -4.1 | 6.5 | 17.9 | . | . | .
CC(C)CN1C(=O)C(=O)N(CC(=O)Nc2cccc(Cl)c2Cl)C1=O | . | 4.8 | . | -0.5 | 7.3 | . | . | . | .
CCOC(=O)c1sc(=S)n(-c2ccc3c(c2)OCO3)c1N | -9.0 | 48.8* | -23.2 | 49.4* | 106.3* | -0.7 | 13.6 | 8.4 | -8.1
Cc1ccc2nc3sc(C(=O)NCc4ccco4)c(N)c3cc2c1 | -6.0 | 10.7 | -49.4 | 3.6 | 17.3 | 42.2 | . | . | .
COc1ccccc1CCCNC(=O)C1CCC(=O)N(Cc2ccccc2F)C1 (centres undefined) | . | -1.4 | . | -36.6 | 1.6 | . | . | . | .
O=C1CCCC2=C1Sc1ccccc1N2 | . | 69.0* | -4.1 | 30.7* | 58.1* | 0.5 | 52.9* | 78.0* | 20.2
CC1CCCN(c2nc3ccccc3nc2C(C#N)S(=O)(=O)c2ccccc2)C1 (centres undefined) | -5.0 | 68.5* | -11.2 | 55.5* | 76.5* | -8.7 | -5.0 | -20.8 | 1.2
CC(=O)Nc1nc2n(n1)C(c1ccccc1)C=C(c1ccccc1)N2 (centres undefined) | -1.0 | 52.9* | -12.0 | 47.5* | 57.0* | 8.5 | 56.8* | 79.7* | -2.1
CCOC(=O)c1ccc(NC(=O)[C@@H](NC(N)=O)C(C)C)cc1 | . | 119.8* | -36.8 | 97.8* | 110.1* | -3.9 | -0.1 | -1.7 | -2.3
O=C1c2cccc3cc([N+](=O)[O-])cc(c23)C(=O)N1/N=C/c1ccc(O)cc1O | . | 61.2* | 97.8* | 59.5* | 56.3* | 89.6* | 27.4 | 30.7 | 10.5
Nc1ccc(O)c2c1C(=O)c1ccccc1C2=O | 4.0 | 157.8* | -103.9 | 82.0* | 122.9* | 102.8* | 120.4* | 176.8* | 67.3*
CC(=O)OCCn1c(C)[n+](CCOC(C)=O)c2cc(Cl)c(Cl)cc21 | -5.0 | -24.7 | 3.4 | 0.8 | -15.7 | 22.4 | . | . | .
O=C(Nc1ccc2nc(-c3ccco3)c(-c3ccco3)nc2c1)N1CCN(c2ccccn2)CC1 | 15.0 | 52.6* | -55.2 | 33.9* | 50.8* | 63.8* | 57.9* | 70.8* | -1.2
COC(=O)c1c(C)c2c(C)cc3ccccn3c-2c1C(=O)OC | 0.0 | 51.3* | -56.6 | 33.3* | 50.6* | 23.3 | 59.6* | 74.2* | 19.6
CCCCNc1c(N)n(CCCC)c(=O)[nH]c1=O | 1.0 | 52.0* | -46.6 | 37.2* | 36.4* | 9.7 | 56.0* | 79.2* | 79.0*
Cc1cc(NS(=O)(=O)c2ccc(NC(=O)CCCOc3cccc(C)c3C)cc2)no1 | . | 4.7 | . | 0.2 | 1.3 | . | . | . | .
SMILES | Mcl-1 Bim block | MCL1 BIM primary | Mcl1-Bid inh | GLD-1 TGE inh | BCLXL inh | Mcl1-Noxa inh | Bcl-xL conf | MCL1 inh confirm | GLD1 RNA confirm
O=C(O)c1ccc2c3c(ncnc13)-c1ccccc1C2=O | -4.0 | 74.5* | 13.2 | 59.9* | 71.7* | 22.5 | 121.3* | 141.8* | 44.8*
CC(=O)Oc1ccc(N2C(=O)C3C(C2=O)C(C(=O)c2ccc(Cl)cc2)N2CCCC32)cc1 (centres undefined) | . | 73.7* | -21.3 | 57.9* | 78.2* | 17.3 | 65.6* | 86.0* | 14.3
CC1(O)C(=O)C=C2C=C(C3CC3)OC=C2C1=O (centres undefined) | . | 30.6 | . | 23.3 | 21.3 | . | . | . | .
N#CC1=C(N)C2=CCCC[C@H]2[C@H](c2cccc(F)c2)C1(C#N)C#N | -7.0 | 45.0* | -55.7 | 37.3* | 44.1* | 24.4 | 24.0 | 24.7 | 1.4
Nc1n[nH]c2cc(=O)n(-c3cccc(C(F)(F)F)c3)nc12 | 0.0 | 60.4* | -8.0 | 39.2* | 43.2* | -4.1 | 38.2* | 53.7* | 21.3
O=c1oc(-c2cccnc2)nc2ccccc12 | 0.0 | -6.8 | 7.6 | 3.4 | 0.0 | 4.4 | . | . | .
CCc1nnc(NC(=O)c2cc(-c3ccc(C)o3)nc3ccccc23)s1 | . | 13.1 | . | 1.8 | 18.1 | . | . | . | .
N#Cc1c(-c2ccco2)cc(-c2cccnc2)nc1N | 7.0 | 75.1* | -11.6 | 44.1* | 46.1* | 62.4* | 16.3 | 11.6 | -4.4
Cc1ccc2c3c(cccc13)-c1ccccc1C2=O | 11.0 | 42.1* | -1.1 | 43.1* | 36.5* | 13.1 | 27.1 | 30.6 | 39.4*
Cc1ccc(-c2n[nH]c(=S)n2/N=C/C=C/c2ccccc2[N+](=O)[O-])cc1 | 0.0 | -21.9 | -123.3 | 2.5 | -32.0 | 40.7 | . | . | .
Oc1c(Br)cc(Br)cc1C=Nc1cccc2ncccc12 | . | 72.6* | . | 53.0* | 74.2* | . | 42.6* | 54.5* | 3.4
O=C(Nc1ccccc1-c1ccccc1)C(=O)Nc1ccccc1-c1ccccc1 | . | -0.9 | -9.7 | 5.1 | 5.0 | -2.9 | . | . | .
N[C@@H](Cc1cc(I)c(Oc2cc(I)c(O)c(I)c2)c(I)c1)C(=O)O | . | -13.6 | . | 0.0 | 7.7 | . | . | . | .
COc1ccc(C(=O)NC(=O)NC2(C(Cl)(Cl)Cl)OCCO2)cc1 | 1.0 | -2.8 | 3.6 | 2.6 | 3.6 | 18.0 | . | . | .
Cc1ccc(C(=O)Nc2ccccc2C(=O)N2CCCC(C)C2)cc1 (centres undefined) | . | -5.4 | . | -2.3 | 3.2 | . | . | . | .
CCCCn1c(N)c(NCCC)c(=O)[nH]c1=O | -10.0 | 49.8* | -73.1 | 30.9* | 34.8* | 0.2 | 29.4 | 39.1 | 9.3
